# Test results from PubChem BioAssay (NCATS).
# Where “and” joins values, the source holds several entries; their conditions need not be identical. Equal entries are not always repeated. Records with an inconclusive call do not appear. Calls of active or inactive are those of the source. Calls come from the whole dose curve; as a rule, active = well fitted curve in the direction sought with a large enough effect; inconclusive = small, poorly fitted or top-dose-only effect, or another doubt; inactive = no such curve, though single readings can be large or run the other way. Where a SMILES comes first, the peptide text is derived from it. Bridges are numbered along the chain shown (N, C = ends). [ ]: non-standard residue; d: D form. The star is where a group is joined. X2 = CC[C@H](C)CCCCC(=O)*; Orn = NCCC[C@H](N)C(=O)O; Dab = NCC[C@H](N)C(=O)O; Mpa = O=C(O)CCS
# Test: qHTS Assay for Identifying Gametocytocidal Compounds (AID 743244);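 for max response: actives lower the fluorescent signal which means gametocytes are killed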
# Settings: P. falciparum 3D7 stage III-V gametocytes, alamarBlue, 72 h; max response: stronger effect = lower value
# Summary of the method: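 Stage III-V P. falciparum 3D7 gametocytes, 20,000 per well, were exposed to compounds for 72 h at 37C, 5% CO2. AlamarBlue was then added for 24 h and viability was read as fluorescence at Ex 525/Em 598 nm.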
# % is set by controls: 0 for no effect and ±100 for the full control effect; potency is the fitted concentration of half-maximal effect.
Compound,Potency,max response
CC1(S(=O)(=O)O)CC(=O)c2ccccc2C1=O (stereo not drawn),6310 nM (active),–
CC1=C(C(=O)OCCN(Cc2ccccc2)c2ccccc2)C(c2cccc([N+](=O)[O-])c2)C(P2(=O)OCC(C)(C)CO2)=C(C)N1 (stereo not drawn),–,12.9% (inactive)
CC#CCC(C)[C@H](O)/C=C/[C@@H]1[C@H]2c3cccc(CCCC(=O)O)c3O[C@H]2C[C@H]1O (stereo partly drawn),–,6.65% (inactive)
CCC(=O)O,–,-11.8% (inactive)
C/C=C(/CC[C@@H](C)[C@H]1CC[C@H]2C3=CC[C@H]4[C@H](C)[C@@H](O)CC[C@]4(C)[C@H]3CC[C@]12C)C(C)C,–,-5.29% (inactive)
CCN(CC)c1ccc(N=Nc2ccc(S(=O)(=O)N(C)C)cc2)c(S(=O)(=O)NCC[n+]2ccccc2)c1,–,1.66% (inactive)
CC(C(=O)O)c1ccc(C2CCCCC2)c2ccccc12 (stereo not drawn),–,16% (inactive)
CCCCCCCCCCCCCCCCCC(=O)[O][Al],–,-2.25% (inactive)
O=P(O)(O)OC(Cn1cncn1)(Cn1cncn1)c1ccc(F)cc1F,–,1.82% (inactive)
C/C=C1\NC(=O)[C@H]2CSSCC/C=C/[C@H](CC(=O)N[C@H](C(C)C)C(=O)N2)OC(=O)C(C(C)C)NC1=O (stereo partly drawn),590 nM (active),–
CCCCCCCCCCCCCCCC(=O)OC[C@@H](COP(=O)([O-])OCC[N+](C)(C)C)OC(=O)CCCCCCCCCCCCCCC,–,1.44% (inactive)
O=C(O)c1cccc(/C=C2/C[C@@H]3[C@@H](/C=C/[C@@H](O)C4CCCCC4)[C@H](O)C[C@@H]3O2)c1,–,-5.6% (inactive)
NCCCNCCCCNC(=O)C(O)NC(=O)CCCCCCN=C(N)N (stereo not drawn),–,-11.8% (inactive)
O.O=C([O-])CC([S-])C(=O)[O-].[Au+].[Na+].[Na+] (stereo not drawn),–,-19.1% (inactive)
CC[C@H](C)CCCCC(=O)N[C@@H](CCN)C(=O)N[C@H](C(=O)N[C@@H](CCN)C(=O)N[C@H]1CCNC(=O)[C@H]([C@@H](C)O)NC(=O)[C@H](CCN)NC(=O)[C@H](CCN)NC(=O)[C@H](CC(C)C)NC(=O)[C@@H](CC(C)C)NC(=O)[C@H](CCN)NC1=O)[C@@H](C)O (X2-[Dab]T[Dab][Dab][Dab][dL]L[Dab][Dab]T; lactam 4-C),–,13.6% (inactive)
C1CNCCN1,–,-4.23% (inactive)
CCCCCCCCCCCCCCCC(=O)O[C@@H]1CC(C)=C(/C=C/C(C)=C/C=C/C(C)=C/C=C/C=C(C)/C=C/C=C(C)/C=C/C2=C(C)C[C@@H](OC(=O)CCCCCCCCCCCCCCC)CC2(C)C)C(C)(C)C1,–,1.34% (inactive)
O=S(O)CNc1ccc(S(=O)(=O)c2ccc(NCS(=O)O)cc2)cc1,–,-0.921% (inactive)
CCOC(=O)[C@H](CCc1ccccc1)N[C@@H](C)C(=O)N1CC2(C[C@H]1C(=O)O)SCCS2,–,8.21% (inactive)

Compound,Potency,max response
COCC1=C(C(=O)OC(C)OC(=O)OC(C)C)N2C(=O)[C@@H](NC(=O)/C(=N\OC)c3csc(N)n3)[C@H]2SC1 (stereo partly drawn),–,-2.17% (inactive) and -16.2% (inactive)
CCOc1ccc(C[C@H]2NC(=O)CCSSC[C@@H](C(=O)N3CCC[C@H]3C(=O)N[C@@H](CCCN)C(=O)NCC(N)=O)NC(=O)[C@H](CC(N)=O)NC(=O)[C@H]([C@@H](C)O)NC(=O)[C@H]([C@@H](C)CC)NC2=O)cc1 ([Mpa][dY](Et)ITNCP[Orn]G-NH2; disulfide 1-6),–,12.3% (inactive)
CO[C@@H]1[C@@H](O[C@@H]2O[C@H](C)[C@@H](O[C@H]3C[C@@](C)(O)[C@@H](OC(=O)CC(C)C)[C@H](C)O3)[C@H](N(C)C)[C@H]2O)[C@@H](CC=O)C[C@@H](C)[C@@H](O)/C=C/C=C/C[C@@H](C)OC(=O)C[C@H]1O,–,4.51% (inactive) and 4.66% (inactive)
c1cnc2cc3c(cc2n1)[C@@H]1CNC[C@H]3C1,–,0.0621% (inactive)
CCC(c1ccccc1)c1noc(CCN(CC)CC)n1 (stereo not drawn),–,15% (inactive)
C=C[C@]1(C)C[C@@H](OC(=O)CO)[C@]2(C)[C@H](C)CC[C@]3(CCC(=O)[C@H]32)[C@@H](C)[C@@H]1O,–,11.6% (inactive)
COc1ccc(C2NC(=S)N3C(c4ccc(OC)c(OC)c4)NC(=S)N23)cc1OC (stereo not drawn),2.3 nM (active),–
CC(=O)O[C@H]1CC[C@@]2(C)C(=CC[C@@H]3[C@@H]2CC[C@]2(C)C(c4cccnc4)=CC[C@@H]32)C1,–,-2.25% (inactive)
CN1CC(O)c2cc(N=NC(N)=O)c(O)cc21 (stereo not drawn),–,-4.67% (inactive)
OCC(O)COc1ccc(Cl)cc1 (stereo not drawn),–,3.94% (inactive)
CN(C)CCOc1ccccc1Cc1ccccc1 (tested in a mixture with another compound),–,6.62% (inactive)
COC[C@H](c1ccc(C(F)(F)F)cc1)N1CCN(C2(C)CCN(C(=O)c3c(C)ncnc3C)CC2)C[C@H]1C,–,-5.74% (inactive)
COC1=C(C(=O)O)N2C(=O)[C@@H](NC(=O)[C@H](N)C3=CCC=CC3)[C@H]2SC1,–,-12.6% (inactive)
CC(C)(C)NC(=O)[C@H]1CC[C@H]2[C@@H]3CC=C4C=C(C(=O)O)CC[C@]4(C)[C@H]3CC[C@]12C,–,-20.3% (inactive)
COc1ccc(C(=O)Nc2ccccc2CCC2CCCCN2C)cc1 (stereo not drawn),–,14.2% (inactive)
NCCCC(=O)O,–,8.69% (inactive) and -6.82% (inactive)
CCOC(=O)COc1ccc2c(=O)cc(-c3ccccc3)oc2c1,–,51.1% (inactive) and 12.3% (inactive)
C[C@H](CSC(=O)c1ccccc1)C(=O)N1C[C@@H](Sc2ccccc2)C[C@H]1C(=O)O,–,13.2% (inactive)
CO/N=C(\C(=O)N[C@@H]1C(=O)N2C(C(=O)OCOC(=O)C(C)(C)C)=C(/C=C\c3scnc3C)CS[C@H]12)c1csc(N)n1,–,-6.43% (inactive)
